# Data taken from PMC12864922, “TDP-43 directly inhibits mRNA accumulation in neurites through modulation of mRNA stability”.
# Whole data set: some 9,900 sequences, median “r (bound/input frequency ratio)” near 0.7, cut for the highest 2% near 6.5. Shown is part of a subset that was picked to be rich in the highest values.
# B1: ENSMUSG00000090935.767|Synj2bp (ssRNA)
# RNA: GGGAGUUCUACAGUCCGACGAUCGCUUCGAUAUCCGCAUGCUAAUUUUAAAAAUCAGUUUACUUUCAUCUUUUCUCUUUAGGCUUUCAAUAAAGACCAGAAGGACUGAUAGACAGCUAGAGAGGAUCGUGUAGGCAUCCAGAUUAGAAUGGAAGAAUCCAUUGAACAAUCUGAGAAAACUAAUCAGGUGUUGUUUUAAUCACAUUAGUUUUAAGUUAGAUACAUGCUCUUUGUAGUAUUUUGGGUUUUAUUGUGCAAAUAAGCAAUUAAAAUAUAUUUAGAAGCCAAGUAUAAUGGUACAUGUCUCUUGCGGUCGCACUAGUGUGGAAUUCUCGGGUGUCAAGG
# B2: ENSMUSG00000058297.23|Spock2 (ssRNA)
# RNA: GGGAGUUCUACAGUCCGACGAUCGCUUCGAUAUCCGCAUGCUACCGACGGCCAGAAAGACAGGCCAGAAGAGACCUGGACAACAGCAGGCAACUUAGCAAAUGGAUCCGGAAGUCAGUGCGGAGGACCCUGGCUCCAGUGGGGGAGGACUGGGGAGUGUGGCUUGUGUGUAUGUGUGAUAUGAGAUGUGUGUGUAUGAUGUGAGAUGUGAGUGUGUGAUGUGAGAUGUGUGUAUGUGAGAUGUGUGUGUGUGUGUGUGUGUGUGUGAUGUGAGUCACCCAAAGGUCCCUAUGUUAUUGAUUUUCUCUUGCGGUCGCACUAGUGUGGAAUUCUCGGGUGUCAAGG
# B3: ENSMUSG00000058297.26|Spock2|95:99;103:116;125:136;150:156;165:174;180:205 (ssRNA)
# RNA: GGGAGUUCUACAGUCCGACGAUCGCUUCGAUAUCCGCAUGCUAGGCCAGAAGAGACCUGGACAACAGCAGGCAACUUAGCAAAUGGAUCCGGAAGUCAGUGCGGAGGACCCUGGCUCCAGUGGGGGAGGACUGGGGACACACGCUACACACAUACACACAUAUGAGAACACACACAUACAUGUGAGAUGUGACACACACAUGUGAGAACACACAUACUGAGAACACACACACACACACACACACACACAUGUGAGUCACCCAAAGGUCCCUAUGUUAUUGAUUUUCAAAUGCACACUUUCACACUCUUGCGGUCGCACUAGUGUGGAAUUCUCGGGUGUCAAGG
# B4: ENSMUSG00000058297.23|Spock2|113:117;121:134;143:154;168:174;183:192;198:223 (ssRNA)
# RNA: GGGAGUUCUACAGUCCGACGAUCGCUUCGAUAUCCGCAUGCUACCGACGGCCAGAAAGACAGGCCAGAAGAGACCUGGACAACAGCAGGCAACUUAGCAAAUGGAUCCGGAAGUCAGUGCGGAGGACCCUGGCUCCAGUGGGGGAGGACUGGGGACACACGCUACACACAUACACACAUAUGAGAACACACACAUACAUGUGAGAUGUGACACACACAUGUGAGAACACACAUACUGAGAACACACACACACACACACACACACACAUGUGAGUCACCCAAAGGUCCCUAUGUUAUUGAUUUUCUCUUGCGGUCGCACUAGUGUGGAAUUCUCGGGUGUCAAGG
# B5: ENSMUSG00000058297.24|Spock2 (ssRNA)
# RNA: GGGAGUUCUACAGUCCGACGAUCGCUUCGAUAUCCGCAUGCUAGCCAGAAAGACAGGCCAGAAGAGACCUGGACAACAGCAGGCAACUUAGCAAAUGGAUCCGGAAGUCAGUGCGGAGGACCCUGGCUCCAGUGGGGGAGGACUGGGGAGUGUGGCUUGUGUGUAUGUGUGAUAUGAGAUGUGUGUGUAUGAUGUGAGAUGUGAGUGUGUGAUGUGAGAUGUGUGUAUGUGAGAUGUGUGUGUGUGUGUGUGUGUGUGUGAUGUGAGUCACCCAAAGGUCCCUAUGUUAUUGAUUUUCAAAUGCUCUUGCGGUCGCACUAGUGUGGAAUUCUCGGGUGUCAAGG
# B6: ENSMUSG00000058297.26|Spock2 (ssRNA)
# RNA: GGGAGUUCUACAGUCCGACGAUCGCUUCGAUAUCCGCAUGCUAGGCCAGAAGAGACCUGGACAACAGCAGGCAACUUAGCAAAUGGAUCCGGAAGUCAGUGCGGAGGACCCUGGCUCCAGUGGGGGAGGACUGGGGAGUGUGGCUUGUGUGUAUGUGUGAUAUGAGAUGUGUGUGUAUGAUGUGAGAUGUGAGUGUGUGAUGUGAGAUGUGUGUAUGUGAGAUGUGUGUGUGUGUGUGUGUGUGUGUGAUGUGAGUCACCCAAAGGUCCCUAUGUUAUUGAUUUUCAAAUGCACACUUUCACACUCUUGCGGUCGCACUAGUGUGGAAUUCUCGGGUGUCAAGG
# B7: ENSMUSG00000058297.25|Spock2 (ssRNA)
# RNA: GGGAGUUCUACAGUCCGACGAUCGCUUCGAUAUCCGCAUGCUAAAGACAGGCCAGAAGAGACCUGGACAACAGCAGGCAACUUAGCAAAUGGAUCCGGAAGUCAGUGCGGAGGACCCUGGCUCCAGUGGGGGAGGACUGGGGAGUGUGGCUUGUGUGUAUGUGUGAUAUGAGAUGUGUGUGUAUGAUGUGAGAUGUGAGUGUGUGAUGUGAGAUGUGUGUAUGUGAGAUGUGUGUGUGUGUGUGUGUGUGUGUGAUGUGAGUCACCCAAAGGUCCCUAUGUUAUUGAUUUUCAAAUGCACACUCUCUUGCGGUCGCACUAGUGUGGAAUUCUCGGGUGUCAAGG
# B8: ENSMUSG00000058297.22|Spock2|119:123;127:140;149:160;174:180;189:198;204:229 (ssRNA)
# RNA: GGGAGUUCUACAGUCCGACGAUCGCUUCGAUAUCCGCAUGCUAAGGGUGCCGACGGCCAGAAAGACAGGCCAGAAGAGACCUGGACAACAGCAGGCAACUUAGCAAAUGGAUCCGGAAGUCAGUGCGGAGGACCCUGGCUCCAGUGGGGGAGGACUGGGGACACACGCUACACACAUACACACAUAUGAGAACACACACAUACAUGUGAGAUGUGACACACACAUGUGAGAACACACAUACUGAGAACACACACACACACACACACACACACAUGUGAGUCACCCAAAGGUCCCUAUGUUAUUCUCUUGCGGUCGCACUAGUGUGGAAUUCUCGGGUGUCAAGG
# Biological target: TDP-43 (Homo sapiens, UniProt Q13148 1-414)
# Experiment: RNA Bind-n-Seq with designed 260-mer pool; 25 mM Tris-HCl, 150 mM KCl, 3 mM MgCl2, BSA (printed 500 mg/mL), 20 units/mL SUPERase IN; pH not stated; 500 nM RNA pool, 1 h, 4 C; TDP-43 5, 50, 500 nM; high values mean tight binding
# Settings: protein: recombinant; tags: SBP (GST cleaved off with PreScission; pGEX-GST-SBP)
# Outline: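 Streptavidin beads captured recombinant SBP-tagged TDP-43 at 5, 50 or 500 nM, and the beads were incubated for 1 h at 4 °C with 500 nM of an in vitro-transcribed pool of 260-nt 3′ UTR oligos in 25 mM Tris-HCl, 150 mM KCl, 3 mM MgCl2, BSA and SUPERase IN. After washing, bound RNA was eluted with biotin, reverse transcribed, PCR-amplified and sequenced. Binding is reported as R, the mapped-read-normalized abundance of each oligo in the bound sample divided by its abundance in the input. Two independent protein batches served as duplicates.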
# TDP-43, sequence (Q13148 whole entry): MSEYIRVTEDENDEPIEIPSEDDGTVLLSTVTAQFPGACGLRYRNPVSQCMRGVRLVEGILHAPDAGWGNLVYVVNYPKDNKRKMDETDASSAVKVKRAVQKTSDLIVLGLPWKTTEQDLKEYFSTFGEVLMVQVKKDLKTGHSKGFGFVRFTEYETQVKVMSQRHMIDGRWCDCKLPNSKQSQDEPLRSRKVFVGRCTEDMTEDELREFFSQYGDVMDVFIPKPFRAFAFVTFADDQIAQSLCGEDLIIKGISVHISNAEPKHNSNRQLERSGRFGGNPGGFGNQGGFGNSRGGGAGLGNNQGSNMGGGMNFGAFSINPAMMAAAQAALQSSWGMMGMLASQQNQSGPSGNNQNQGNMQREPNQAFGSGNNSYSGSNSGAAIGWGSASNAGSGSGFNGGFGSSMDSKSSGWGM
row,Binder,binding signal
1,B1,0.0267 R (bound/input frequency ratio)
2,B2,6.74 R (bound/input frequency ratio)
3,B3,3.09 R (bound/input frequency ratio)
4,B4,4.42 R (bound/input frequency ratio)
5,B5,9.99 R (bound/input frequency ratio)
6,B6,6.34 R (bound/input frequency ratio)
7,B7,6.77 R (bound/input frequency ratio)
8,B8,2.11 R (bound/input frequency ratio)
